Experimental data published in the supplement of paper PMC7411054.
Counter-ions that a name gives are not always drawn.

Columns and labels:
Details in all cases: treatment time: 24 h
A549-GM130-SQSTM1 [1] = assay: lowest phenotypically active concentration; higher = less potent
Outline: (§1)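 Cells from fifteen gene-edited reporter lines (A549, HepG2 and WPMY1) were treated for 24 h at 0.3, 1, 3 or 9 µM and imaged live, four wells per condition. Features were normalised per well to solvent control wells. A condition deviated if ≥3 of 4 wells passed the 95th percentile of control Euclidean distances and was reproducible if its median replicate Pearson correlation beat the 95th percentile of non-replicates; phenotypic activity needed both.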

HepG2-CANX-COX4 [2] = assay: as above
Outline: as §1

HepG2-GM130-SQSTM1 [3] = assay: as above
Outline: as §1

WPMY1-GM130-SQSTM1 [4] = assay: as above
Outline: as §1

WPMY1-TP53BP1-CLTA [5] = assay: as above
Outline: as §1

A549-ACTB-RAB5A = assay: phenotypically active (imaging signature differs from DMSO and reproducible) at any of 0.3-9 uM (binary (1 = active, 0 = inactive)); higher = active
Outline: as §1

A549-CANX-COX4 = assay: as above
Outline: as §1

A549-GM130-SQSTM1 [6] = assay: as above
Outline: as §1

A549-TP53BP1-CLTA = assay: as above
Outline: as §1

A549-TUBA1B-RELA = assay: as above
Outline: as §1

HepG2-ACTB-RAB5A = assay: as above
Outline: as §1

HepG2-CANX-COX4 [7] = assay: as above
Outline: as §1

HepG2-GM130-SQSTM1 [8] = assay: as above
Outline: as §1

HepG2-TP53BP1-CLTA = assay: as above
Outline: as §1

HepG2-TUBA1B-RELA = assay: as above
Outline: as §1

WPMY1-ACTB-RAB5A = assay: as above
Outline: as §1

WPMY1-CANX-COX4 = assay: as above
Outline: as §1

WPMY1-GM130-SQSTM1 [9] = assay: as above
Outline: as §1

WPMY1-TP53BP1-CLTA [10] = assay: as above
Outline: as §1

WPMY1-TUBA1B-RELA = assay: as above
Outline: as §1

C[C@]12CC[C@H](O)C[C@H]1CC[C@@H]1[C@@H]2C[C@@H](O)[C@]2(C)[C@@H](C3=CC(=O)OC3)CC[C@]12O [Digoxigenin]
3 µM: lowest phenotypically active concentration (HepG2-CANX-COX4 [2]) | lowest phenotypically active concentration (HepG2-GM130-SQSTM1 [3]) | lowest phenotypically active concentration (WPMY1-GM130-SQSTM1 [4])
≤ 0.3 µM: lowest phenotypically active concentration (A549-GM130-SQSTM1 [1])
active: phenotypically active (A549-ACTB-RAB5A) 1 | phenotypically active (A549-CANX-COX4) 1 | phenotypically active (A549-GM130-SQSTM1 [6]) 1 | phenotypically active (A549-TP53BP1-CLTA) 1 | phenotypically active (A549-TUBA1B-RELA) 1 | phenotypically active (HepG2-ACTB-RAB5A) 1 | phenotypically active (HepG2-CANX-COX4 [7]) 1 | phenotypically active (HepG2-GM130-SQSTM1 [8]) 1 | phenotypically active (HepG2-TP53BP1-CLTA) 1 | phenotypically active (HepG2-TUBA1B-RELA) 1 | phenotypically active (WPMY1-ACTB-RAB5A) 1 | phenotypically active (WPMY1-CANX-COX4) 1 | phenotypically active (WPMY1-GM130-SQSTM1 [9]) 1 | phenotypically active (WPMY1-TP53BP1-CLTA [10]) 1 | phenotypically active (WPMY1-TUBA1B-RELA) 1
1 µM: lowest phenotypically active concentration (WPMY1-TP53BP1-CLTA [5])

O=c1[nH]c2ccccc2n1C1CCN(CCCC(c2ccc(F)cc2)c2ccc(F)cc2)CC1 [pimozide]
9 µM: lowest phenotypically active concentration (A549-GM130-SQSTM1 [1])
active: phenotypically active (A549-ACTB-RAB5A) 1 | phenotypically active (A549-GM130-SQSTM1 [6]) 1 | phenotypically active (A549-TUBA1B-RELA) 1 | phenotypically active (HepG2-ACTB-RAB5A) 1 | phenotypically active (HepG2-GM130-SQSTM1 [8]) 1 | phenotypically active (HepG2-TUBA1B-RELA) 1
3 µM: lowest phenotypically active concentration (HepG2-GM130-SQSTM1 [3])
inactive: phenotypically active (A549-CANX-COX4) 0 | phenotypically active (A549-TP53BP1-CLTA) 0 | phenotypically active (HepG2-CANX-COX4 [7]) 0 | phenotypically active (HepG2-TP53BP1-CLTA) 0 | phenotypically active (WPMY1-ACTB-RAB5A) 0 | phenotypically active (WPMY1-CANX-COX4) 0 | phenotypically active (WPMY1-GM130-SQSTM1 [9]) 0 | phenotypically active (WPMY1-TP53BP1-CLTA [10]) 0 | phenotypically active (WPMY1-TUBA1B-RELA) 0

N#CC(C#N)=NNc1ccc(OC(F)(F)F)cc1
9 µM: lowest phenotypically active concentration (HepG2-CANX-COX4 [2]) | lowest phenotypically active concentration (HepG2-GM130-SQSTM1 [3]) | lowest phenotypically active concentration (WPMY1-GM130-SQSTM1 [4])
3 µM: lowest phenotypically active concentration (A549-GM130-SQSTM1 [1]) | lowest phenotypically active concentration (WPMY1-TP53BP1-CLTA [5])
active: phenotypically active (A549-ACTB-RAB5A) 1 | phenotypically active (A549-CANX-COX4) 1 | phenotypically active (A549-GM130-SQSTM1 [6]) 1 | phenotypically active (A549-TP53BP1-CLTA) 1 | phenotypically active (A549-TUBA1B-RELA) 1 | phenotypically active (HepG2-ACTB-RAB5A) 1 | phenotypically active (HepG2-CANX-COX4 [7]) 1 | phenotypically active (HepG2-GM130-SQSTM1 [8]) 1 | phenotypically active (HepG2-TP53BP1-CLTA) 1 | phenotypically active (HepG2-TUBA1B-RELA) 1 | phenotypically active (WPMY1-ACTB-RAB5A) 1 | phenotypically active (WPMY1-CANX-COX4) 1 | phenotypically active (WPMY1-GM130-SQSTM1 [9]) 1 | phenotypically active (WPMY1-TP53BP1-CLTA [10]) 1 | phenotypically active (WPMY1-TUBA1B-RELA) 1

CCN1CCN(C(=O)Cc2ccc(Nc3ncc(F)c(Nc4ccc(C(=O)Nc5ccccc5Cl)cc4)n3)cc2)CC1
1 µM: lowest phenotypically active concentration (A549-GM130-SQSTM1 [1]) | lowest phenotypically active concentration (HepG2-CANX-COX4 [2]) | lowest phenotypically active concentration (HepG2-GM130-SQSTM1 [3]) | lowest phenotypically active concentration (WPMY1-TP53BP1-CLTA [5])
active: phenotypically active (A549-ACTB-RAB5A) 1 | phenotypically active (A549-CANX-COX4) 1 | phenotypically active (A549-GM130-SQSTM1 [6]) 1 | phenotypically active (A549-TP53BP1-CLTA) 1 | phenotypically active (A549-TUBA1B-RELA) 1 | phenotypically active (HepG2-ACTB-RAB5A) 1 | phenotypically active (HepG2-CANX-COX4 [7]) 1 | phenotypically active (HepG2-GM130-SQSTM1 [8]) 1 | phenotypically active (HepG2-TP53BP1-CLTA) 1 | phenotypically active (HepG2-TUBA1B-RELA) 1 | phenotypically active (WPMY1-ACTB-RAB5A) 1 | phenotypically active (WPMY1-TP53BP1-CLTA [10]) 1 | phenotypically active (WPMY1-TUBA1B-RELA) 1
inactive: phenotypically active (WPMY1-CANX-COX4) 0 | phenotypically active (WPMY1-GM130-SQSTM1 [9]) 0

CC[C@H]1CN2CC[C@H]1C[C@@H]2[C@@H](O)c1ccnc2ccc(OC)cc12 [Hydroquinidine HCl]
inactive: phenotypically active (A549-CANX-COX4) 0 | phenotypically active (A549-GM130-SQSTM1 [6]) 0 | phenotypically active (A549-TP53BP1-CLTA) 0 | phenotypically active (HepG2-ACTB-RAB5A) 0 | phenotypically active (HepG2-TP53BP1-CLTA) 0 | phenotypically active (HepG2-TUBA1B-RELA) 0 | phenotypically active (WPMY1-GM130-SQSTM1 [9]) 0 | phenotypically active (WPMY1-TP53BP1-CLTA [10]) 0
active: phenotypically active (A549-ACTB-RAB5A) 1 | phenotypically active (A549-TUBA1B-RELA) 1 | phenotypically active (HepG2-CANX-COX4 [7]) 1 | phenotypically active (HepG2-GM130-SQSTM1 [8]) 1 | phenotypically active (WPMY1-ACTB-RAB5A) 1 | phenotypically active (WPMY1-CANX-COX4) 1 | phenotypically active (WPMY1-TUBA1B-RELA) 1
9 µM: lowest phenotypically active concentration (HepG2-CANX-COX4 [2]) | lowest phenotypically active concentration (HepG2-GM130-SQSTM1 [3])
